From PubChem BioAssay
Active and inactive are the calls of the source.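 The calls were made as follows, unless noted: active = visual image review flags a hit and inhibition of aggregation exceeds 20%; inconclusive = visual hit but inhibition at or below 20%; inactive = no hit on visual image review.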

Key:
[1] = inhibitors of TNFa-induced NFkB p65 translocation, primary screen, imaging, HUVEC, MLSMR starter and 10KST1 sets (AID 438;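 active = inhibition above 20% together with a positive visual image hit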;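 also: compound added about 3h40 before a 20 min TNFalpha stimulation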;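 as to inhibition: signal is the nuclear over cytoplasmic p65 intensity ratio per well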); details: HUVEC TNFa-induced p65 nuclear translocation; cell count: measured here: nuclei count (cytotoxicity indicator), at 2.08 µM; inhibition: at 2 µM, stronger effect = higher value, 0% TNFa-plus-vehicle, 100% no-TNFa wells
[2] = reduction of polyQ htt aggregates in cells – imaging, exon1htt(103Q)mCFP cells, high-content imaging, primary screen (AID 483); details: exon1htt(103Q)mCFP cell line, aggregate imaging, at 2 µM; inhibition of aggregation: stronger effect = higher value; nuclei count: measured here: cell count, toxicity;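 also: compound exposure lasted 3 days before fixation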;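 as to nuclei count: percent of the per-plate median nuclei count of sample wells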
[3] = endothelial E-selectin expression blockers – imaging, HUVEC, immunofluorescence, MLSMR starter and 10KST1 sets, primary screen (AID 487;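 active = visually confirmed hit in the image check and inhibition above 20%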;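 as to inhibition: signal is fraction of cell area covered by stained E-selectin grains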;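 as to nuclei count: 100% = median nuclei count of all wells on the same plate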); details: HUVEC TNFalpha-induced E-selectin immunofluorescence imaging, at 2 µM; inhibition: stronger effect = higher value; nuclei count: measured here: cell number, toxicity
[4] = target: Voltage-gated potassium channel subunit beta-2 (Rattus norvegicus) (UniProt P62483); assay: inhibitors of rat Kvbeta2 reductase activity – biochemical, NADPH fluorescence, primary screen (AID 622;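 active = fluorescence slope higher than the sample average by over 3 SD, cut at about -0.22 in these data, passing the limit was not always enough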;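 also: slope of raw intensity against log time taken from 70 to 1610 s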); details: recombinant KvBeta, 4-cyanobenzaldehyde reduction, at 10 µM, stronger effect = higher value
Chain of Voltage-gated potassium channel subunit beta-2 (Rattus norvegicus) (P62483 whole entry, looked up): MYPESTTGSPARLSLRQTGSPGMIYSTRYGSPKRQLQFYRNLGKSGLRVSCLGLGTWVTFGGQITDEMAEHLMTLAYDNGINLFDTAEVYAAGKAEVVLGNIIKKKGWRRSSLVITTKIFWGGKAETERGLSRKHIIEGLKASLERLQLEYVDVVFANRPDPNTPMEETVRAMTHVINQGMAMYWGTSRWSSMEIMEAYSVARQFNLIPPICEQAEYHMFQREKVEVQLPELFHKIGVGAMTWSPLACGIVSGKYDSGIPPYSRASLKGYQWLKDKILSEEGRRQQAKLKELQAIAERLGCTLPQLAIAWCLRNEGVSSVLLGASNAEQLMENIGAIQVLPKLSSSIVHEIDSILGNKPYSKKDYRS

[5] = target: Voltage-gated potassium channel subunit beta-2 (Rattus norvegicus) (UniProt P62483); assay: enhancers of rat Kvbeta2 NADPH turnover – biochemical, NADPH fluorescence, primary screen (AID 623;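 active = NADPH fluorescence slope more negative than the mean of all samples by about 3 SD, 99.7% confidence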;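 also: fluorescence intensity change per second fitted from 20 to 320 s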); details: Recombinant KvBeta, NADPH fluorescence decrease slope, 10 min; at 10 µM; stronger effect = lower value
[6] = target: Alpha-2C adrenergic receptor (Homo sapiens) (UniProt P18825); assay: compounds altering alpha2C-coupled GIRK flux – cell-based, HEK293 alpha2C/GIRK1/2, thallium flux, primary screen (AID 624;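 active = fluorescence slope after compound addition differing from the mean of all screened samples at 99.7% confidence, in either direction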;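 also: slope of fluorescence ratio to pre-addition baseline per second over 15 to 24 s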); details: thallium flux BTC fluorescence, at 10 µM, actives lie on both sides
Chain of Alpha-2C adrenergic receptor (Homo sapiens) (P18825 whole entry, looked up): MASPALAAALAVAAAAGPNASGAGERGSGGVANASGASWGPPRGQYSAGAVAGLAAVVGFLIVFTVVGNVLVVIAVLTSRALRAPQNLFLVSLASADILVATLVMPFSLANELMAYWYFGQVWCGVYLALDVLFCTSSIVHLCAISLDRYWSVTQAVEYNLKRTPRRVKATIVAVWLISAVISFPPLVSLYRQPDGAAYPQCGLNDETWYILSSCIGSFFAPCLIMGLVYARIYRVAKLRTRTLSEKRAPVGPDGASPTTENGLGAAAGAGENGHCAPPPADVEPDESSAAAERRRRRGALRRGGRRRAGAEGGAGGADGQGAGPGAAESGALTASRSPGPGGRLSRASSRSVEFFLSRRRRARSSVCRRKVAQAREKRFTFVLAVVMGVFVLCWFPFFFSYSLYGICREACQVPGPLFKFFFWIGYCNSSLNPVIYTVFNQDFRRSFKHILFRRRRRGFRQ

[7] = blockers of RIG-like receptor reporter activation – cell-based, Sendai virus stimulus, luciferase, 10K MLSCN set, TLR/RLR signaling modifier project, primary screen (AID 602276;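 active = inhibition at or above 50% at 10 µM; inactive = inhibition below 50%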;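 also: firefly luciferase from ISG56 promoter only with Renilla not read in this screen; 0% = Sendai virus plus DMSO and 100% = medium plus DMSO without virus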); details: HEK293 RL24 IRF3 luciferase reporter, at 10 µM, stronger effect = higher value
[8] = TLR3 IRF3 reporter activation blockers – cell-based, poly I:C stimulus, luciferase, 10K MLSCN set, primary screen (AID 602277;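 active = inhibition of the reporter signal at or above 50%; inactive = inhibition below 50%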); details: HEK293-TLR3 RL24 IRF3 luciferase reporter, at 10 µM, stronger effect = higher value

## CC(=O)N1CCc2cc(Br)cc(S(=O)(=O)NCCCN3CCCC(C)C3)c21 (stereo not given)
[1]
  cell count: 379
  inhibition: 0.3% (inactive)
[2]
  inhibition of aggregation: -1.8% (inactive)
  nuclei count: 104%
[3]
  inhibition: -170% (inactive)
  nuclei count: 96%
[4]
  fluorescence slope: -0.47 (inactive)
[5]
  NADPH fluorescence slope: 1.8e-05 (inactive)
[6]
  slope: 0.00613 (inactive)
[7]
  inhibition: -7.41% (inactive)
[8]
  inhibition: 12.2% (inactive)

## CCn1c(SCC(=O)Nc2cc(NC(C)=O)ccc2OC)nnc1-c1ccccn1
[1]
  cell count: 630
  inhibition: 6.5% (inactive)
[2]
  inhibition of aggregation: 3.4% (inactive)
  nuclei count: 89.9%
[3]
  inhibition: 51.6% (inactive)
  nuclei count: 92.7%
[4]
  fluorescence slope: -0.541 (inactive)
[5]
  NADPH fluorescence slope: 1.5e-05 (inactive)
[6]
  slope: 0.00559 (inactive)
[7]
  inhibition: 10.3% (inactive)
[8]
  inhibition: 8.37% (inactive)

## Cc1ccccc1-c1nc(CS(=O)(=O)CC(=O)NCc2ccc3c(c2)OCO3)c(C)o1
[1]
  cell count: 676
  inhibition: -0.6% (inactive)
[2]
  inhibition of aggregation: -60.8% (inactive)
  nuclei count: 115%
[3]
  inhibition: -6.5% (inactive)
  nuclei count: 110%
[4]
  fluorescence slope: -0.497 (inactive)
[5]
  NADPH fluorescence slope: -2.5e-05 (inactive)
[6]
  slope: 0.0071 (inactive)
[7]
  inhibition: 24.2% (inactive)
[8]
  inhibition: 17% (inactive)

## CC1CCC(C(=O)NC(C(=O)NCCN2CCC(C)CC2)C(C)C)CC1 (stereo not given)
[1]
  cell count: 256
  inhibition: -3.9% (inactive)
[2]
  inhibition of aggregation: -5.5% (inactive)
  nuclei count: 71.9%
[3]
  inhibition: -24.9% (inactive)
  nuclei count: 101%
[4]
  fluorescence slope: -0.495 (inactive)
[5]
  NADPH fluorescence slope: 8.5e-05 (inactive)
[6]
  slope: 0.00683 (inactive)
[7]
  inhibition: 19.4% (inactive)
[8]
  inhibition: 25.4% (inactive)

## O=C1c2ccccc2NC2CCCCCN12 (stereo not given)
[1]
  cell count: 445
  inhibition: -2.1% (inactive)
[2]
  inhibition of aggregation: -11% (inactive)
  nuclei count: 108%
[3]
  inhibition: 13.9% (inactive)
  nuclei count: 110%
[4]
  fluorescence slope: -0.417 (inactive)
[5]
  NADPH fluorescence slope: 2.2e-05 (inactive)
[6]
  slope: 0.0068 (inactive)
[7]
  inhibition: -2.99% (inactive)
[8]
  inhibition: 4.91% (inactive)

## COc1cc(CN2CCC(C(=O)NC3CCCC3)CC2)ccc1O
[1]
  cell count: 755
  inhibition: -5.5% (inactive)
[2]
  inhibition of aggregation: -13.7% (inactive)
  nuclei count: 64.3%
[3]
  inhibition: -29.8% (inactive)
  nuclei count: 124%
[4]
  fluorescence slope: -0.344 (inactive)
[5]
  NADPH fluorescence slope: -3.9e-06 (inactive)
[6]
  slope: 0.00666 (inactive)
[7]
  inhibition: 4.81% (inactive)
[8]
  inhibition: 13.9% (inactive)

## Cc1nc2ccccc2c2oc(C(=O)NCC3COc4ccccc4O3)cc12 (stereo not given)
[1]
  cell count: 532
  inhibition: 7.6% (inactive)
[2]
  inhibition of aggregation: -11.9% (inactive)
  nuclei count: 91.7%
[3]
  inhibition: 3.3% (inactive)
  nuclei count: 99%
[4]
  fluorescence slope: -0.569 (inactive)
[5]
  NADPH fluorescence slope: -1.4e-05 (inactive)
[6]
  slope: 0.00744 (inactive)
[7]
  inhibition: 9.7% (inactive)
[8]
  inhibition: -3.35% (inactive)

## COC(=O)c1cc(OC)c(OCc2cc(C(=O)OC)oc2C)c(OC)c1
[1]
  cell count: 753
  inhibition: 1.5% (inactive)
[2]
  inhibition of aggregation: -6.3% (inactive)
  nuclei count: 106%
[3]
  inhibition: 32.8% (inactive)
  nuclei count: 85.7%
[4]
  fluorescence slope: -0.396 (inactive)
[5]
  NADPH fluorescence slope: -6.5e-05 (inactive)
[6]
  slope: 0.00675 (inactive)
[7]
  inhibition: 17% (inactive)
[8]
  inhibition: 34.7% (inactive)

## C=CCn1c(SC(C)C(=O)NC2(C#N)CCCCC2)nnc1-c1ccc(OC)cc1 (stereo not given)
[1]
  cell count: 612
  inhibition: 9.9% (inactive)
[2]
  inhibition of aggregation: 6.2% (inactive)
  nuclei count: 95%
[3]
  inhibition: -154% (inactive)
  nuclei count: 94%
[4]
  fluorescence slope: -0.594 (inactive)
[5]
  NADPH fluorescence slope: -3.3e-05 (inactive)
[6]
  slope: 0.00361 (inactive)
[7]
  inhibition: 22.5% (inactive)
[8]
  inhibition: 21.6% (inactive)

## CCc1cc(=O)n2[nH]c(C)c(-c3ccccc3OC)c2n1
[1]
  cell count: 595
  inhibition: 2.8% (inactive)
[2]
  inhibition of aggregation: 42.7% (inactive)
  nuclei count: 64.6%
[3]
  inhibition: -38.4% (inactive)
  nuclei count: 96.2%
[4]
  fluorescence slope: -0.592 (inactive)
[5]
  NADPH fluorescence slope: -2.9e-05 (inactive)
[6]
  slope: 0.00657 (inactive)
[7]
  inhibition: 4.14% (inactive)
[8]
  inhibition: 16.3% (inactive)

## O=C(C(c1ccccc1)c1ccccc1)N1CCN(Cc2ccccn2)CC1
[1]
  cell count: 357
  inhibition: -7.5% (inactive)
[2]
  inhibition of aggregation: 3.4% (inactive)
  nuclei count: 98.4%
[3]
  inhibition: -11.4% (inactive)
  nuclei count: 107%
[4]
  fluorescence slope: -0.369 (inactive)
[5]
  NADPH fluorescence slope: -1.3e-05 (inactive)
[6]
  slope: 0.00484 (inactive)
[7]
  inhibition: 5.9% (inactive)
[8]
  inhibition: 18.2% (inactive)

## c1ccc(CN2C3=NCCCN3c3ccccc32)cc1
[1]
  cell count: 361
  inhibition: -4.7% (inactive)
[2]
  inhibition of aggregation: -10.1% (inactive)
  nuclei count: 97.9%
[3]
  inhibition: -3.7% (inactive)
  nuclei count: 117%
[4]
  fluorescence slope: -0.601 (inactive)
[5]
  NADPH fluorescence slope: -1.3e-05 (inactive)
[6]
  slope: 0.00493 (inactive)
[7]
  inhibition: 11.4% (inactive)
[8]
  inhibition: 22.1% (inactive)

## COc1ccccc1C(=O)NCCNC(=O)c1ccco1
[1]
  cell count: 388
  inhibition: 6.3% (inactive)
[2]
  inhibition of aggregation: 5.6% (inactive)
  nuclei count: 110%
[3]
  inhibition: -78% (inactive)
  nuclei count: 113%
[4]
  fluorescence slope: -0.412 (inactive)
[5]
  NADPH fluorescence slope: -4.6e-05 (inactive)
[6]
  slope: 0.00705 (inactive)
[7]
  inhibition: -4.73% (inactive)
[8]
  inhibition: -9.5% (inactive)

## COCCOC(=O)c1[nH]c2c(c1C)C(=O)CC(c1ccc(N(C)C)cc1)C2 (stereo not given)
[1]
  cell count: 342
  inhibition: -4.6% (inactive)
[2]
  inhibition of aggregation: -19% (inactive)
  nuclei count: 105%
[3]
  inhibition: 21.3% (inactive)
  nuclei count: 83.3%
[4]
  fluorescence slope: -0.534 (inactive)
[5]
  NADPH fluorescence slope: 1.4e-05 (inactive)
[6]
  slope: 0.00456 (inactive)
[7]
  inhibition: -15.6% (inactive)
[8]
  inhibition: -26.9% (inactive)

## Cc1ccc2cc(CCNC(=O)C(C)C)c(=O)[nH]c2c1C
[1]
  cell count: 640
  inhibition: 1.9% (inactive)
[2]
  inhibition of aggregation: 8.6% (inactive)
  nuclei count: 57.4%
[3]
  inhibition: -60.4% (inactive)
  nuclei count: 125%
[4]
  fluorescence slope: -0.57 (inactive)
[5]
  NADPH fluorescence slope: -2.3e-05 (inactive)
[6]
  slope: 0.00565 (inactive)
[7]
  inhibition: -6.46% (inactive)
[8]
  inhibition: -5.17% (inactive)

## Cc1ccc2nc(-c3ccccn3)cc(C(=O)N3CCN(c4ncccn4)CC3)c2c1
[1]
  cell count: 367
  inhibition: -5.9% (inactive)
[2]
  inhibition of aggregation: 0% (inactive)
  nuclei count: 107%
[3]
  inhibition: 6% (inactive)
  nuclei count: 115%
[4]
  fluorescence slope: -0.346 (inactive)
[5]
  NADPH fluorescence slope: -5.1e-05 (inactive)
[6]
  slope: 0.00536 (inactive)
[7]
  inhibition: 4.96% (inactive)
[8]
  inhibition: 8.03% (inactive)

## COc1ccc(CCNC(=O)CSCc2n[nH]c(=O)[nH]2)cc1OC
[1]
  cell count: 330
  inhibition: 1.6% (inactive)
[2]
  inhibition of aggregation: -15.4% (inactive)
  nuclei count: 99.5%
[3]
  inhibition: -97.5% (inactive)
  nuclei count: 131%
[4]
  fluorescence slope: -0.476 (inactive)
[5]
  NADPH fluorescence slope: -3.9e-05 (inactive)
[6]
  slope: 0.00502 (inactive)
[7]
  inhibition: 19.2% (inactive)
[8]
  inhibition: 24.3% (inactive)

## Cc1cc(C(=O)NCCCc2ccccc2)no1
[1]
  cell count: 765
  inhibition: -8.2% (inactive)
[2]
  inhibition of aggregation: 0% (inactive)
  nuclei count: 105%
[3]
  inhibition: -58% (inactive)
  nuclei count: 120%
[4]
  fluorescence slope: -0.358 (inactive)
[5]
  NADPH fluorescence slope: -1.1e-05 (inactive)
[6]
  slope: 0.00425 (inactive)
[7]
  inhibition: -11.5% (inactive)
[8]
  inhibition: -13.4% (inactive)

## Cc1c(NC(=O)c2noc3c2CCc2ccccc2-3)c(=O)n(-c2ccccc2)n1C
[1]
  cell count: 620
  inhibition: -3.4% (inactive)
[2]
  inhibition of aggregation: -4.3% (inactive)
  nuclei count: 110%
[3]
  inhibition: -79.6% (inactive)
  nuclei count: 116%
[4]
  fluorescence slope: -0.474 (inactive)
[5]
  NADPH fluorescence slope: 2.6e-05 (inactive)
[6]
  slope: 0.0062 (inactive)
[7]
  inhibition: 2.37% (inactive)
[8]
  inhibition: -5.2% (inactive)

## O=C(NC1CCCC1)C1CC1c1ccccc1 (stereo not given)
[1]
  cell count: 516
  inhibition: -4.3% (inactive)
[2]
  inhibition of aggregation: -5.1% (inactive)
  nuclei count: 99.7%
[3]
  inhibition: 26.9% (inactive)
  nuclei count: 78.4%
[4]
  fluorescence slope: -0.617 (inactive)
[5]
  NADPH fluorescence slope: -1.4e-05 (inactive)
[6]
  slope: 0.00431 (inactive)
[7]
  inhibition: 8.1% (inactive)
[8]
  inhibition: 8.52% (inactive)
